# Assay results taken from PubChem BioAssay (Tox21).
# Records with an inconclusive call do not appear. Entries that show only a call come without a potency. Active and inactive are the calls of the source. The call rests on the fitted dose curve; in most records, active means well fitted cell-killing curve with a large enough effect in the repeat runs (not every such curve was filed as active); inconclusive means weak or mixed curves, or effect the other way; inactive means no such curve, though single readings can be large or run the other way.
# Experiment: qHTS assay to identify small molecule antagonists of the farnesoid-X-receptor (FXR) signaling pathway - cell viability counter screen (AID 743221); further: nearly all actives have a fitted effect of over 50% in size
# Details: FXR-bla HEK293T viability, CellTiter-Glo luminescence, 16 h; series mostly up to 62.6 µM
# Description: National Center for Advancing Translational Sciences [NCATS]
# NIH Chemical Genomics Center [NCGC]
# U.S. Environmental Protection Agency [EPA]
# National Institutes of Environmental Health Sciences [NIEHS]
# National Toxicology Program [NTP]
# U.S. Food and Drug Administration [FDA]
# The farnesoid-X-receptor (FXR), a nuclear hormone receptor, is highly expressed in liver, intestine, kidney and adrenal cortex. Natural ligands of FXR are the bile acids (Cholic acid, Chenodeoxy cholic acid etc). FXR is an important regulator of diverse metabolic pathways, including the bile acid homeostasis, lipid and glucose metabolisms. FXR regulates the expression of target genes by binding either as a monomer or as a heterodimer with the retinoid X receptor (RXR). Numerous studies have reported that FXR exerts protective function during cholestasis, diabetes, liver regeneration, and cancer. To identify compounds that inhibit FXR signaling, GeneBLAzer FXR-UAS-bla HEK 293T cell line (Invitrogen, Carlsbad, CA) containing a beta-lactamase reporter gene under the control of a UAS response element was used to screen the Tox21 10K compound library. The cytotoxicity of the Tox21 compound library against the FXR-bla cell line was tested in parallel by measuring the cell viability using CellTiter-Glo assay in the same wells.
# Tox21 Assay Protocol Summary:
# FXR-bla cells were dispensed at 5000 cells/5uL/well in 1536-well black wall/clear bottom plates using a Multidrop Combi (Thermo Fisher Scientific, Waltham, MA) dispenser. After the assay plates were incubated at 37 C and 5% CO2 for 5 h, 23 nL of compounds dissolved in DMSO, positive controls or DMSO only was transferred to the assay plate by a Pintool station (Kalypsys, San Diego, CA), followed by addition of 1 uL Chenodeoxycholic acid (50 uM, final concentration in the wells). The assay plates were incubated at 37C for 16 h. After 1 uL of LiveBLAzerTM B/G FRET substrate was added using a Bioraptr Flying Reagent Dispenser (FRD) workstation (Beckman Coulter, Indianapolis, IN), the plates were incubated at room temperature for 2 h, and fluorescence intensity was measured by an Envision plate reader (PerkinElmer, Shelton, CT). For cell viability readout that measures cytotoxicity, 4uL/well of CellTiter-Glo reagent was added into the assay plates using a Bioraptr FRD. After 30 min incubation at room temperature, the luminescence intensity in the plates was measured using a ViewLux plate reader (PerkinElmer).
row,Compound,Potency
1,Oc1ccc(Nc2ccccc2)cc1,inactive
2,CCC(C(=O)OCCOCCN(CC)CC)c1ccccc1 (stereo not given),inactive
3,CNC(=O)N(c1ccccc1)c1ccccc1,inactive
4,CCCCCCCC/C=C\CCCCCCCC(=O)OC,inactive
5,CC(C)CCCCCCOC(=O)CCCCC(=O)OCCCCCCC(C)C,inactive
6,C[N+](C)(C)CCOC(N)=O,inactive
7,CC(C)CCCCCOC(=O)CCCCC(=O)OCCCCCC(C)C,inactive
8,CC(Cl)C(Cl)Cl (stereo not given),inactive
9,O=[N+]([O-])c1cccc(S(=O)(=O)NCCNS(=O)(=O)c2cccc([N+](=O)[O-])c2)c1,inactive
10,COC(=O)c1cc(S(N)(=O)=O)ccc1OC,inactive
11,OC/C(Br)=C(\Br)CO,inactive
12,O=C(OCCOCCO)c1ccccc1Nc1cccc(C(F)(F)F)c1,inactive
13,CCN(CC)CCNC(=O)c1ccc(NC(C)=O)cc1,inactive
14,O=S(=O)(c1ccccc1)c1ccc(Cl)cc1,inactive
15,CC1CC(=O)NN=C1c1ccc(NCC(C)(C)NCC(O)COc2cc(Cl)ccc2C#N)cc1 (stereo not given),inactive
16,CO/N=C1\CN(c2nc3c(cc2F)c(=O)c(C(=O)O)cn3C2CC2)CC1CN (stereo not given),inactive
17,CC(C)(CCl)c1ccccc1,inactive
18,Nc1ccc(S(=O)(=O)O)c(N)c1,inactive
19,Cc1nc2ccccn2c(=O)c1CCN1CCC(C(=O)c2ccc(F)cc2)CC1,inactive
20,Nc1ccc(S(=O)(=O)O)cc1,inactive

row,Compound,Potency
1,CCCCCCOC(=O)CCCCCCCC(=O)OCCCCCC,inactive
2,CC(C)=CC=O,inactive
3,O=C(C(=O)c1ccccc1)c1ccccc1,inactive
4,COc1ccc(C(=O)c2cccc(O)c2)c(OC)c1,inactive
5,O=C(CCC1CCN(Cc2ccccc2)CC1)c1ccc2c(c1)NCCCC2,inactive
6,Cc1cc(O)c(C(C)C)cc1Cl,inactive
7,CCCCCCCCCCCC[N+](C)(C)CCCS(=O)(=O)[O-],inactive
8,CC(C)C(OC(=O)c1ccccc1)C(C)(C)COC(=O)c1ccccc1 (stereo not given),inactive
9,O=C(/C=C/c1ccccc1)OCCCc1ccccc1,inactive
10,CCNC(=O)N1CCN(CCCC(c2ccc(F)cc2)c2ccc(F)cc2)CC1,inactive
11,CC(N)CN (stereo not given),inactive
12,Cc1cc(O)c2c(O)c3c(O)cccc3cc2c1,inactive
13,CCN(Cc1cccc(S(=O)(=O)O)c1)c1ccc(C(=C2C=CC(=[N+](CC)Cc3cccc(S(=O)(=O)[O-])c3)C=C2)c2ccccc2)cc1,inactive
14,CCCCCCCCCCCCCCCCBr,inactive
15,Cc1cc(OI)c(C(C)C)cc1-c1cc(C(C)C)c(OI)cc1C,inactive
16,C=CCOC(=O)/C=C\C(=O)OCC=C,inactive
17,OC(CCCN1CCCCC1)(c1ccccc1)c1ccccc1,inactive
18,CC(=O)N(c1onc(C)c1C)S(=O)(=O)c1ccc(N)cc1,inactive
19,CC(C)OCC1CO1 (stereo not given),inactive
20,CC1=C(C=O)C(C)(C)CCC1,inactive
